# Test results from PubChem BioAssay.
# The other results are listed elsewhere or left out. Activity calls are given as the source filed them.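 How the source made its calls, unless noted: active means average inhibition above a cutoff equal to the mean inhibition of all tested compounds plus one SD (cut at about 70% in these data); inactive means the rest.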
# Biological target: Nuclear receptor coactivator 3 (Homo sapiens) (UniProt Q9Y6Q9)
# Assay: NCOA3 GAL4-fusion reporter inhibition – cell-based, luminescence, quadruplicate, confirmation (AID 588792;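 active means mean inhibition over 43.08%, the solvent-only control mean plus 3 SD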;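 further: 0% = DMSO treated cells and 100% = gossypol at 36 µM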)
# Details: HEK293 GAL4-SRC3 luciferase reporter, at 3.6 µM, active compounds read high
# Nuclear receptor coactivator 3 (Homo sapiens), sequence (Q9Y6Q9 whole entry, looked up, the tested form may be a part): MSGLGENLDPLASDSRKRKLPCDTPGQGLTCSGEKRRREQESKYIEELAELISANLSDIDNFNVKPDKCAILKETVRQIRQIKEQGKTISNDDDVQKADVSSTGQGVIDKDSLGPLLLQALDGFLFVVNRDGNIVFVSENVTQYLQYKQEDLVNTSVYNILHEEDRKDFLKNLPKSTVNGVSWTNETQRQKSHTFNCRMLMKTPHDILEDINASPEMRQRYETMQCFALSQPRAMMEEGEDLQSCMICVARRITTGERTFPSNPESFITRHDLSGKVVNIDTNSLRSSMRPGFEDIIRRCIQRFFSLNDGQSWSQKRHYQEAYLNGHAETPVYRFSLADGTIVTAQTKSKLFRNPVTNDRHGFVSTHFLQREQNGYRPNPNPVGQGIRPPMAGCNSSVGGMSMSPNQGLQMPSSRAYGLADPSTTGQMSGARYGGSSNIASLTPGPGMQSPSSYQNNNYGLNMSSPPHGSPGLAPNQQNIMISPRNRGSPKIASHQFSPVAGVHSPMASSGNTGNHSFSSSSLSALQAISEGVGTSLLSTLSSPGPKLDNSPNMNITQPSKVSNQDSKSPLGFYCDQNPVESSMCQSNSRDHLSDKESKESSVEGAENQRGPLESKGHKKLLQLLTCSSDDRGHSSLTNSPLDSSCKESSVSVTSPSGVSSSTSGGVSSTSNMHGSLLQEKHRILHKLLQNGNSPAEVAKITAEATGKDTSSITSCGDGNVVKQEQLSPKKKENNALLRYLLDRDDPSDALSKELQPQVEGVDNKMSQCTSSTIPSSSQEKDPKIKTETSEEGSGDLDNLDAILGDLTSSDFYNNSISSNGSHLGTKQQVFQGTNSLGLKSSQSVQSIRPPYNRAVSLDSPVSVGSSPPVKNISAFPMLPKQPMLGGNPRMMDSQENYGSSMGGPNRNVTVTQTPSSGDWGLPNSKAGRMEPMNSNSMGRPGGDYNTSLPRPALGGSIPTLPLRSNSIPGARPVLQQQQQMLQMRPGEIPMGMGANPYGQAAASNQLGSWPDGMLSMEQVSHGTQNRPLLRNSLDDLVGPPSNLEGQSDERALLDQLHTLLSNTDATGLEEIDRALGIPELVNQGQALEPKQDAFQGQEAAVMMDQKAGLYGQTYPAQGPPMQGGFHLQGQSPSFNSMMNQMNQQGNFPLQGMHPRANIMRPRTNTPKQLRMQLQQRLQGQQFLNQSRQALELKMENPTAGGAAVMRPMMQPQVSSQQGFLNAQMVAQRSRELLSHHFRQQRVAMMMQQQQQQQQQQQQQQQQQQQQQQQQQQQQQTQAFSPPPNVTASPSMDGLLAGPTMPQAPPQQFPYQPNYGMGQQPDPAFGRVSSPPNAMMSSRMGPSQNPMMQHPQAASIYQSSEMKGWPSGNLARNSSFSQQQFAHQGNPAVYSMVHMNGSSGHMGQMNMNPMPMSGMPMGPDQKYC
row,SMILES,inhibition
1,C[C@@H]1C[C@@H]2O[C@H]2/C=C\C=C\C(=O)Cc2c(Cl)c(O)cc(O)c2C(=O)O1,62.2% (active)
2,CC1CC2=C(CC1/C=N/NC(N)=S)C(C)(C)CCC2 (configuration not stated),50.9% (active)
3,CN(c1ccc2nc3ccccc3c(=O)n2n1)C1CCCCC1,59.8% (active)

# System: transactivating tegument protein VP16 (Human herpesvirus 1), Gal4-VP16 luciferase reporter
# Assay: repression of VP16-driven luciferase reporter – cell-based, luminescence, high throughput, counter-screen for SRC3 inhibitor project (AID 588794; in the data active means inhibition above about 30%)
# Details: mammalian cells, at 3.6 µM, active compounds read high
row,SMILES,inhibition
1,C[C@@H]1C[C@@H]2O[C@H]2/C=C\C=C\C(=O)Cc2c(Cl)c(O)cc(O)c2C(=O)O1,74.4% (active)
2,CC1CC2=C(CC1/C=N/NC(N)=S)C(C)(C)CCC2 (configuration not stated),30.1% (active)
3,CN(c1ccc2nc3ccccc3c(=O)n2n1)C1CCCCC1,48.9% (active)

# Biological target: Nuclear receptor coactivator 1 (Homo sapiens) (UniProt Q15788)
# Assay: NCOA1 GAL4-fusion reporter inhibition – cell-based, luminescence, quadruplicate, confirmation (AID 588820;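 active means mean inhibition above 46.68%, the untreated control wells mean plus 3 SD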;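 further: 0% = DMSO wells and 100% = gossypol 36 µM treated wells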)
# Details: HEK293 GAL4-SRC1 luciferase reporter, at 3.6 µM, active compounds read high
# Nuclear receptor coactivator 1 (Homo sapiens), sequence (Q15788 whole entry, looked up, the tested form may be a part): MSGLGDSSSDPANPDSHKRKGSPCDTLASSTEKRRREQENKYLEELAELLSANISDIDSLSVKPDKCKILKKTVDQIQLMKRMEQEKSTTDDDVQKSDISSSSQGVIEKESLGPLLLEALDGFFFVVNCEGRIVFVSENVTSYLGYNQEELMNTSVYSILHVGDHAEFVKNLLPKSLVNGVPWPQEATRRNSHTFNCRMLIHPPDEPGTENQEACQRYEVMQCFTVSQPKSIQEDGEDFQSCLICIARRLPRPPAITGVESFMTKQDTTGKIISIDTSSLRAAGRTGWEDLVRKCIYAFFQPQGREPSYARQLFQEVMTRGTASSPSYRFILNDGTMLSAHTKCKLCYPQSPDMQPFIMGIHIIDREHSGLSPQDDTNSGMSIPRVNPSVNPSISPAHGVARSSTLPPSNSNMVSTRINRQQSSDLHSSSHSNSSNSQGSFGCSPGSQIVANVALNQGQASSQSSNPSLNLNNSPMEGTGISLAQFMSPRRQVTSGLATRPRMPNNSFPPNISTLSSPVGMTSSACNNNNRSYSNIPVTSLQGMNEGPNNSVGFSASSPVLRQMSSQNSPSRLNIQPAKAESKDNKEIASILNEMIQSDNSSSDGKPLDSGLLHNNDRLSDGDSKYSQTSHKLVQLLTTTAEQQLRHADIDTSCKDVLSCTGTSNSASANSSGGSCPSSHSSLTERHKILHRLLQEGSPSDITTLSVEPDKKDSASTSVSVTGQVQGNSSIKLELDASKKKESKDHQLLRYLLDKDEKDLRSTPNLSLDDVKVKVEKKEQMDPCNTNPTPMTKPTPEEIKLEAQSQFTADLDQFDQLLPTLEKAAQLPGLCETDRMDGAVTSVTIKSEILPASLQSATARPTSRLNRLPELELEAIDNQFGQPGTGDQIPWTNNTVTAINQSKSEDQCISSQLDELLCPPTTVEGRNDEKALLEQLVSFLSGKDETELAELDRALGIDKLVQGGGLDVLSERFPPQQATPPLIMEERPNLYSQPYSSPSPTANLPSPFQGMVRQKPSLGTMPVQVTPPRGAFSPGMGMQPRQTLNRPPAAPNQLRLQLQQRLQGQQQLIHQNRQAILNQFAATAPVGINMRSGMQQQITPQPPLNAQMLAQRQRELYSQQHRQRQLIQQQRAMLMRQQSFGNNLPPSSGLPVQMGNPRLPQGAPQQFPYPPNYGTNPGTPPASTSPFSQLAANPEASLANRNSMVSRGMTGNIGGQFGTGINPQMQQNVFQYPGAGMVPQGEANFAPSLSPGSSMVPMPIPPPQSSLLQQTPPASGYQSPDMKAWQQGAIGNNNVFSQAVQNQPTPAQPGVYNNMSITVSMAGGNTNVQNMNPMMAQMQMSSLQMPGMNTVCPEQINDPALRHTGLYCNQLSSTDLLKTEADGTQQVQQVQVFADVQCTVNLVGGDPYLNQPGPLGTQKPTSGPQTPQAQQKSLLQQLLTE
row,SMILES,inhibition
1,C[C@@H]1C[C@@H]2O[C@H]2/C=C\C=C\C(=O)Cc2c(Cl)c(O)cc(O)c2C(=O)O1,-17.6% (inactive)
2,CC1CC2=C(CC1/C=N/NC(N)=S)C(C)(C)CCC2 (configuration not stated),32.9% (inactive)
3,CN(c1ccc2nc3ccccc3c(=O)n2n1)C1CCCCC1,-5.95% (inactive)

# System: not listed separately
# Assay: repression of VP16-driven luciferase reporter – cell-based, luminescence, high throughput, counter-screen for SRC1 inhibitor project (AID 588824; in the data active means inhibition above about 25%)
# Details: cell-based VP16 transactivation luciferase luminescence; at 3.6 µM; active compounds read high
row,SMILES,inhibition
1,C[C@@H]1C[C@@H]2O[C@H]2/C=C\C=C\C(=O)Cc2c(Cl)c(O)cc(O)c2C(=O)O1,72% (active)
2,CC1CC2=C(CC1/C=N/NC(N)=S)C(C)(C)CCC2 (configuration not stated),33.7% (active)
3,CN(c1ccc2nc3ccccc3c(=O)n2n1)C1CCCCC1,23.2% (inactive)

# Biological target: Receptor-interacting serine/threonine-protein kinase 2 (Homo sapiens) (UniProt O43353)
# Assay: inhibitors of RIPK2 association with NOD2 – fluorescence, CHO cells, BLA complementation, triplicate, confirmation (AID 624370;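 active means mean inhibition across replicates above a set limit taken from the earlier primary screen, cut at about 21% in these data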;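 further: 0% = DMSO-only wells and the high end = clavulanate BLA-blocked wells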)
# Details: CCF4 FRET, at 4.98 µM, active compounds read high
# Receptor-interacting serine/threonine-protein kinase 2 (Homo sapiens), sequence (O43353 whole entry, looked up): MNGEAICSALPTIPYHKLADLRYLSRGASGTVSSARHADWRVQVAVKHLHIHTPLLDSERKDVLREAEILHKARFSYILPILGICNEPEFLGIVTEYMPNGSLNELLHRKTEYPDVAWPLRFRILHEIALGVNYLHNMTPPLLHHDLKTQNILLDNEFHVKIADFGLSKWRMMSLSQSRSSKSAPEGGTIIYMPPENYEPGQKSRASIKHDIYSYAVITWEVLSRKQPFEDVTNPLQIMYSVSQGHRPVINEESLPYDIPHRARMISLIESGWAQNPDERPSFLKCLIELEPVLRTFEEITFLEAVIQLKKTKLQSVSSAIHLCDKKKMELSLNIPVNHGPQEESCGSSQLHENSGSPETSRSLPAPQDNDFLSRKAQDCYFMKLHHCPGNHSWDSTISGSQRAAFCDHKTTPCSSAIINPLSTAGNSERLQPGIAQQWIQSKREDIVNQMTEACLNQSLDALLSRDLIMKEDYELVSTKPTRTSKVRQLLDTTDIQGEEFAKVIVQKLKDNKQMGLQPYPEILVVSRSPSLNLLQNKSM
row,SMILES,inhibition
1,O=C(Nc1ccccc1)c1nnsc1S(=O)(=O)c1ccc(Cl)cc1,65.2% (active)
2,O=C(/C=C/c1ccc(Cl)c([N+](=O)[O-])c1)c1ccc(O)cc1,31.7% (active)
3,O=C1C=C(c2ccc(Cl)cc2)C(=O)N1Nc1ccccc1,90.3% (active)
4,CC1CC(C)CN(S(=O)(=O)c2cccc(C(=O)N3C(=O)c4cccc(N)c4C3=O)c2)C1 (configuration not stated),34.1% (active)

# System: not listed separately
# Assay: BLA reporter readout interference – cell-based, CHO-K1 CMV-bla, CCF4 FRET, fluorescence, artefact control for NOD2-RIPK2 interaction inhibitor project, confirmation (AID 624371;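 active means mean inhibition above the low-control mean inhibition plus three low-control SD, cut at about 11% in these data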;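 further: 0% = DMSO only wells and 100% = clavulanate high control wells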)
# Details: CCF4 FRET ratio, counterscreen, at 4.98 µM, active compounds read high
row,SMILES,inhibition
1,O=C(Nc1ccccc1)c1nnsc1S(=O)(=O)c1ccc(Cl)cc1,10.3% (inactive)
2,O=C(/C=C/c1ccc(Cl)c([N+](=O)[O-])c1)c1ccc(O)cc1,-1.48% (inactive)
3,O=C1C=C(c2ccc(Cl)cc2)C(=O)N1Nc1ccccc1,14.8% (active)
4,CC1CC(C)CN(S(=O)(=O)c2cccc(C(=O)N3C(=O)c4cccc(N)c4C3=O)c2)C1 (configuration not stated),33.2% (active)

# Biological target: Photoreceptor-specific nuclear receptor (Homo sapiens) (UniProt Q9Y5X4)
# Assay: retest of NR2E3-NCOR disrupting agonists – cell-based, luminescence, CHO-S two-hybrid, confirmation (AID 624378);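 further: 0% = DMSO in NR2E3 cells and 100% = DMSO in cells lacking NR2E3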
# Details: CHO-S mammalian two-hybrid NR2E3-NCOR, luciferase luminescence; at 3.98 µM; active compounds read high
# Photoreceptor-specific nuclear receptor (Homo sapiens), sequence (Q9Y5X4 whole entry, looked up): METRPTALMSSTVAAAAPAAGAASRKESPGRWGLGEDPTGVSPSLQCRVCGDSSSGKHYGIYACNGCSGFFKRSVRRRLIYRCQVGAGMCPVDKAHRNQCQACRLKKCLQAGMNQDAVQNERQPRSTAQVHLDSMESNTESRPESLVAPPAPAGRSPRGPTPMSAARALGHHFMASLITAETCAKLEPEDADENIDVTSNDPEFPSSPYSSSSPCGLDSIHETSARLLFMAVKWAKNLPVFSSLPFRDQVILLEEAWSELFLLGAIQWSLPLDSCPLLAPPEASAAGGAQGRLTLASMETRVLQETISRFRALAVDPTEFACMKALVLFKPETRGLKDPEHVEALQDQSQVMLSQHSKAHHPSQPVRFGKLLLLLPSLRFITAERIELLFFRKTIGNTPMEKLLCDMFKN
row,SMILES,inhibition
1,COc1ccc(C(=O)Nc2ccccc2C(=O)N/N=C/c2ccc(O)c(OC)c2)cc1,42.1% (inactive)
2,COc1cccc(/C=N/Nc2ncc(C(F)(F)F)cc2Cl)c1O,83% (active)
3,Cn1nccc1C(=O)NC1CCCc2c1cnn2-c1ccc(F)cc1F (configuration not stated),96.4% (active)
4,COc1cc(NC(=O)c2ccccc2NS(=O)(=O)c2ccc(Cl)s2)cc(OC)c1,99.6% (active)
5,CCNC(=O)CCc1nc(-c2ccc(C(C)(C)C)cc2)no1,73.5% (active)
6,CN(c1ccc2nc3ccccc3c(=O)n2n1)C1CCCCC1,43.9% (inactive)

# System: not listed separately
# Assay: nonselective effects on VP16 transactivation – cell-based, luminescence, CHO-S, high throughput, counter-screen for NR2E3 agonist project, confirmation (AID 624379;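 active means mean inhibition above a cutoff equal to the average over all tested compounds plus one standard deviation, cut at about 70% in these data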;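 further: luciferase from a UAS reporter driven by GAL4-VP16 transactivation; 0% = DMSO with VP16-transfected cells and 100% = DMSO with cells lacking VP16; higher means less reporter light so more repression of VP16 activity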)
# Details: CHO-S GAL4-VP16 luciferase reporter, at 3.98 µM, active compounds read high
row,SMILES,inhibition
1,COc1ccc(C(=O)Nc2ccccc2C(=O)N/N=C/c2ccc(O)c(OC)c2)cc1,-33% (inactive)
2,COc1cccc(/C=N/Nc2ncc(C(F)(F)F)cc2Cl)c1O,75.5% (active)
3,Cn1nccc1C(=O)NC1CCCc2c1cnn2-c1ccc(F)cc1F (configuration not stated),86.3% (active)
4,COc1cc(NC(=O)c2ccccc2NS(=O)(=O)c2ccc(Cl)s2)cc(OC)c1,90.3% (active)
5,CCNC(=O)CCc1nc(-c2ccc(C(C)(C)C)cc2)no1,77.8% (active)
6,CN(c1ccc2nc3ccccc3c(=O)n2n1)C1CCCCC1,10.8% (inactive)

# System: not listed separately
# Assay: StAR promoter reporter inhibitors, counter-screen for LRH-1 inverse agonist project, cell-based, luminescence, high throughput (AID 651611; in the data active means inhibition above about 28%)
# Details: StAR promoter luciferase reporter counterscreen, at 3.6 µM, active compounds read high
row,SMILES,inhibition
1,COc1ccc(C(=O)Nc2ccccc2C(=O)N/N=C/c2ccc(O)c(OC)c2)cc1,19% (inactive)
2,C[C@@H]1C[C@@H]2O[C@H]2/C=C\C=C\C(=O)Cc2c(Cl)c(O)cc(O)c2C(=O)O1,55.7% (active)
3,Cc1cccc(NC(=O)c2ccc([N+](=O)[O-])o2)c1,21.1% (inactive)
4,Cn1nccc1C(=O)NC1CCCc2c1cnn2-c1ccc(F)cc1F (configuration not stated),20.2% (inactive)
5,CN(c1ccc2nc3ccccc3c(=O)n2n1)C1CCCCC1,59.8% (active)

# Biological target: Nuclear receptor subfamily 5 group A member 2 (Homo sapiens) (UniProt O00482)
# Assay: NR5A2 activity suppression in reporter cells – cell-based, luminescence, confirmation (AID 651613; in the data active means inhibition above about 42%;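 further: HEK293T cells co-transfected with LRH-1 and StAR promoter luciferase reporter; 0% = vehicle wells and 100% = parental cells lacking receptor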)
# Details: cell-based LRH-1 luciferase reporter, inverse agonism; at 3.6 µM; active compounds read high
# Nuclear receptor subfamily 5 group A member 2 (Homo sapiens), sequence (O00482 whole entry, looked up): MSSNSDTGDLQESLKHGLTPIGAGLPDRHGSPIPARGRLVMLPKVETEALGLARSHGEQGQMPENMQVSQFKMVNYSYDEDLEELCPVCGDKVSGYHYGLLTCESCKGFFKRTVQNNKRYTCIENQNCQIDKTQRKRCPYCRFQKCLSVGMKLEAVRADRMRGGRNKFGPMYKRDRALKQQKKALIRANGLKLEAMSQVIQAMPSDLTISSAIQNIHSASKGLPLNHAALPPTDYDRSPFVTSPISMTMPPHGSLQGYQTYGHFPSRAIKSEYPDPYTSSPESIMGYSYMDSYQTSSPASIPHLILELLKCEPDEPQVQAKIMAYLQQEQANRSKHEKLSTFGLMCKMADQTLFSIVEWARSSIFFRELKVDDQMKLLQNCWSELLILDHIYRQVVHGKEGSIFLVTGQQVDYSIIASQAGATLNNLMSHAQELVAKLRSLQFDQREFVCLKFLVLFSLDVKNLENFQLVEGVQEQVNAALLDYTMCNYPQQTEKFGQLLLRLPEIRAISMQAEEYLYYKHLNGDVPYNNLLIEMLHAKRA
row,SMILES,inhibition
1,COc1ccc(C(=O)Nc2ccccc2C(=O)N/N=C/c2ccc(O)c(OC)c2)cc1,-69.7% (inactive)
2,C[C@@H]1C[C@@H]2O[C@H]2/C=C\C=C\C(=O)Cc2c(Cl)c(O)cc(O)c2C(=O)O1,68.5% (active)
3,Cc1cccc(NC(=O)c2ccc([N+](=O)[O-])o2)c1,58.8% (active)
4,Cn1nccc1C(=O)NC1CCCc2c1cnn2-c1ccc(F)cc1F (configuration not stated),62.8% (active)
5,CN(c1ccc2nc3ccccc3c(=O)n2n1)C1CCCCC1,14.8% (inactive)

# Biological target: Steroidogenic factor 1 (Homo sapiens) (UniProt Q13285)
# Assay: inverse agonism at SF1 nuclear receptor – cell-based, luminescence, high throughput, counter-screen for LRH-1 inverse agonist project (AID 651614; in the data active means inhibition above about 44%;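 further: cells cotransfected with StAR promoter reporter and SF1 expression vector; 0% = vehicle on cells with receptor and 100% = vehicle on cells lacking receptor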)
# Details: cell-based SF1 luciferase reporter, at 3.6 µM, active compounds read high
# Steroidogenic factor 1 (Homo sapiens), sequence (Q13285 whole entry, looked up): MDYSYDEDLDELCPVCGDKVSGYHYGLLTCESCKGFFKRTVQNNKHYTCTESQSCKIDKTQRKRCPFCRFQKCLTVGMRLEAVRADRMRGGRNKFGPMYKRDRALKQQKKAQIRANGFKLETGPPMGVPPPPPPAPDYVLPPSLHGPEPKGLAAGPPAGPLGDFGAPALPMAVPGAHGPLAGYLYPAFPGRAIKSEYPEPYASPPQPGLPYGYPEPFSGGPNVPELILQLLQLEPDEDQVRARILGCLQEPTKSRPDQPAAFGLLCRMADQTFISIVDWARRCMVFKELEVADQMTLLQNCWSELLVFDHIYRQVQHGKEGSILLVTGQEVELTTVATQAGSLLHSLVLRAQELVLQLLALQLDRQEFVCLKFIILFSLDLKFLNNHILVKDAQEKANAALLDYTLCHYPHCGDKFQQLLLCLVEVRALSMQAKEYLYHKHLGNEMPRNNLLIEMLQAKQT
row,SMILES,inhibition
1,COc1ccc(C(=O)Nc2ccccc2C(=O)N/N=C/c2ccc(O)c(OC)c2)cc1,11.7% (inactive)
2,C[C@@H]1C[C@@H]2O[C@H]2/C=C\C=C\C(=O)Cc2c(Cl)c(O)cc(O)c2C(=O)O1,56.9% (active)
3,Cc1cccc(NC(=O)c2ccc([N+](=O)[O-])o2)c1,57% (active)
4,Cn1nccc1C(=O)NC1CCCc2c1cnn2-c1ccc(F)cc1F (configuration not stated),67.1% (active)
5,CN(c1ccc2nc3ccccc3c(=O)n2n1)C1CCCCC1,57.6% (active)
